Results as given in paper PMC5540273 (PLoS ONE, 2017).

Columns and labels:
Conditions in all cases: concentration: 1 μM, replicates: in singlicate; n = 1
PCTK2 = tested on: T1, PCTK2
T1 construct: gene CDK17

PCTK3 = tested on: T2, PCTK3
T2 construct: gene CDK18

PDGFRA = tested on: PDGFRA
PDGFRB = tested on: PDGFRB
PDPK1 = tested on: PDPK1
PFTAIRE2 = tested on: PFTAIRE2
PFTK1 = tested on: T3, PFTK1
T3 construct: gene CDK14

PHKG1 = tested on: PHKG1
PHKG2 = tested on: PHKG2
PIK3C2B = tested on: PIK3C2B
PIK3C2G = tested on: PIK3C2G
PIK3CA = tested on: PIK3CA
PIK3CB = tested on: PIK3CB
PIK3CD = tested on: PIK3CD
PIK3CG = tested on: PIK3CG
PIK4CB = tested on: T4, PIK4CB
T4 construct: gene PI4KB

PIKFYVE = tested on: PIKFYVE
PIM1 = tested on: PIM1
PIM2 = tested on: PIM2
PIM3 = tested on: PIM3
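Also: KINOMEscan kinase panel screen.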

Compound	%Inh (PCTK2)	%Inh (PCTK3)	%Inh (PDGFRA)	%Inh (PDGFRB)	%Inh (PDPK1)	%Inh (PFTAIRE2)	%Inh (PFTK1)	%Inh (PHKG1)	%Inh (PHKG2)	%Inh (PIK3C2B)	%Inh (PIK3C2G)	%Inh (PIK3CA)	%Inh (PIK3CB)	%Inh (PIK3CD)	%Inh (PIK3CG)	%Inh (PIK4CB)	%Inh (PIKFYVE)	%Inh (PIM1)	%Inh (PIM2)	%Inh (PIM3)
Cc1occc1-c1ncc(OC[C@@H](N)Cc2c[nH]c3ccccc23)cc1-c1ccc2[nH]nc(C)c2c1.O=C(O)C(F)(F)F [GSK682037]	0%	0%	0%	81%	0%	16%	14%	0%	0%	0%	0%	0%	0%	0%	0%	0%	0%	39%	97.4%	64%
Cl.Cl.NCC(NCc1ccc(-c2ccnc3[nH]ccc23)s1)c1ccccc1 (stereo not shown) [GSK1321565]	0%	0%	5%	44%	0%	4%	1%	19%	13%	0%	0%	0%	19%	2%	21%	4%	3%	17%	0%	0%
CCn1c(-c2nonc2N)nc2c(C#CC(C)(C)O)ncc(OCCCCN)c21.O=C(O)C(F)(F)F.O=C(O)C(F)(F)F [GSK507274]	0%	0%	0%	25%	0%	6%	32%	5%	0%	0%	11%	0%	0%	0%	0%	0%	88%	69%	85%	78%
Nc1ncnc2c1nc(-c1ccccc1)n2-c1ccccc1 [SKF-97293]	0%	0%	36%	0%	2%	6%	25%	17%	0%	4%	6%	16%	27%	17%	13%	29%	20%	39%	0%	24%
Nc1n[nH]c2cnc(-c3ccccc3)cc12 [SB-642124]	0%	10%	0%	21%	0%	3%	19%	0%	0%	0%	0%	0%	0%	0%	0%	14%	0%	38%	0%	13%
Cn1cc(-c2ccc3c(c2)CCN3C(=O)Cc2cccc(F)c2)c2c(N)ncnc21 [GSK2603358]	0%	17%	78%	99.8%	0%	12%	18%	1%	0%	80%	0%	3%	0%	28%	30%	0%	11%	0%	0%	0%
COc1cccc(C2=C(Nc3ccc(Cl)c(C(=O)O)c3)C(=O)NC2=O)c1 [SB-390769]	0%	29%	0%	5%	0%	0%	26%	0%	0%	0%	100%	10%	93.3%	0%	0%	0%	21%	0%	0%	0%
COC(=O)Nc1nc2ccc(Oc3ccc(NC(=O)Nc4cc(C(F)(F)F)ccc4F)cc3)cc2n1C.Cl [GW692089]	0%	12%	78%	100%	0%	6%	4%	0%	0%	0%	4%	0%	0%	0%	0%	0%	6%	0%	24%	0%
c1ccc(Oc2ccc(Nc3ccnc4cc(-c5ccc(CNCCN6CCOCC6)o5)ccc34)cc2)nc1 [GW567145]	0%	2%	65%	89%	0%	6%	11%	3%	0%	0%	0%	0%	0%	0%	0%	0%	50%	0%	0%	0%
COc1cc(Nc2ncc3c(C)nc(-c4cc5ccccc5[nH]4)n3n2)cc(OC)c1OC [GW869516]	32%	6%	0%	29%	0%	0%	4%	27%	0%	0%	0%	0%	0%	0%	30%	0%	0%	4%	0%	0%
O=C(Nc1cccc(Oc2ccc3nc(NC(=O)C4CC4)cn3n2)c1)c1ccccc1C(F)(F)F	0%	6%	99.7%	100%	0%	7%	0%	18%	6%	0%	0%	0%	0%	0%	0%	0%	0%	0%	0%	0%
CN1CCN(CCCNc2nccc(-c3c(-c4ccc(F)cc4)nn4cc(C(F)(F)F)ccc34)n2)CC1 [GW621581]	0%	12%	0%	10%	3%	13%	0%	0%	0%	0%	3%	0%	0%	10%	0%	1%	95.6%	10%	0%	0%
Nc1ncc(-c2ccc3nccc(-c4ccncc4)c3c2)cc1S(=O)(=O)N1CCOCC1 [GSK1627798]	21%	26%	0%	13%	0%	39%	31%	0%	0%	99.5%	99.1%	100%	77%	94.1%	99.5%	96.1%	0%	0%	0%	0%
CN(C)S(=O)(=O)c1cc(-c2ccc3nccc(-c4cccc(S(N)(=O)=O)c4)c3c2)cnc1N [GSK1669921]	0%	0%	0%	16%	9%	31%	17%	0%	8%	95.5%	96%	100%	96.6%	98.8%	99.9%	96.5%	96.6%	19%	0%	12%
O=C(Nc1cccc(-c2nn3ccccc3c2-c2ccnc(Nc3cccc(F)c3)n2)c1)c1c(F)ccc(F)c1Cl [GSK357952]	0%	9%	18%	99.7%	36%	20%	2%	0%	0%	0%	21%	0%	0%	0%	0%	24%	0%	10%	0%	0%
Nc1ncc(-c2cccnc2)c2scc(-c3ccc4c(c3)CCN4C(=O)Cc3ccccc3)c12 [GSK683281]	8%	18%	53%	94.3%	21%	33%	20%	18%	0%	0%	0%	0%	0%	0%	0%	0%	0%	0%	0%	0%
Fc1ccc(-c2ncn(C3CCNCC3)c2-c2ccnc(Oc3ccc(-c4ccccc4)cc3)n2)cc1 [SB-245391]	1%	2%	23%	12%	21%	13%	9%	0%	0%	27%	39%	40%	40%	73%	39%	31%	15%	23%	4%	16%
O=C(O)C(F)(F)F.O=C(O)C(F)(F)F.O=c1[nH]ccc2nc(N[C@@H]3CCCNC3)nc(Nc3ccc(S(=O)(=O)N4CCOCC4)cc3)c12 [GSK2177277]	98.3%	96.2%	97.5%	100%	100%	61%	65%	97.7%	94.7%	51%	0%	0%	0%	0%	80%	59%	69%	97.5%	98.8%	99.8%
Oc1cc(Nc2ccnc3cc(I)ccc23)ccc1F [GW552771]	0%	15%	19%	49%	0%	0%	0%	0%	0%	0%	0%	0%	0%	19%	0%	20%	13%	8%	0%	0%
O=C(Nc1cccc(-c2nn3ccccc3c2-c2ccnc(Nc3cccc(C(F)(F)F)c3)n2)c1)c1c(F)cccc1F [GSK292658]	0%	0%	10%	97.3%	0%	15%	8%	0%	0%	0%	22%	0%	0%	0%	0%	8%	1%	0%	0%	0%
